# Laboratory results: PubChem BioAssay (NCATS)
# Results filed as inconclusive are left out. Where a call stands in place of a potency, no number is given. A number with no mark means an inactive call. The source made the active and inactive calls. Unless noted, calls follow the shape of the dose curve; as a rule, active = well fitted curve in the direction sought with a large enough effect in the repeat runs; inconclusive = weak or mixed curves; inactive = no such curve, though single readings can be large; an effect the other way counts as inactive or inconclusive. *1 amine or outer side, *2 acyl side, *3 side chain or, on linkers, in order; H or OH if unused. Where a SMILES comes first, the peptide text is derived from it. Bridges are numbered along the chain shown (N, C = ends). [ ]: non-standard residue; d: D form. The star is where a group is joined. ξ: configuration not given here. X10 = NC1=NCCC(C(N[*:1])C(=O)[*:2])N1; ΔAla(3-NHCONH2) = NC(=O)NC=C(N)C(=O)O; ξβ3hOrn = NCCCC(N)CC(=O)*; Dap = NC[CH](N)C(=O)O
# Columns and labels:
# [1] = biological target: Cytochrome P450 2D6 (Homo sapiens) (UniProt P10635); assay: Cytochrome P450 family 2 subfamily D member 6 (CYP2D6) small molecule antagonists: luciferase biochemical (cell-free) qHTS assay (AID 1645840); also: nearly all actives have a fitted effect of over 55% in size; also: potency is read from the fitted curve at half-maximal effect; as to activity change, negative = inhibition: series mostly up to about 57 µM
# In short: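 P450-Glo CYP2D6 system: proluciferin substrate converted by enzyme to luciferin, read by luminescence proportional to activity. Enzyme-substrate mix with compound 10 min at room temperature, then NADPH regeneration 1 h before detection reagent.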
# [2] = biological target: Cytochrome P450 3A4 (Homo sapiens) (UniProt P08684); assay: Cytochrome P450 family 3 subfamily A member 4 (CYP3A4) small molecule antagonists: luciferase qHTS assay (AID 1645841); also: nearly all actives have a fitted effect of over 45% in size; also: potency is read from the fitted curve at half-maximal effect
# In short: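 P450-Glo CYP3A4 enzyme with proluciferin substrate was preincubated with DMSO-dissolved compounds for 10 min at room temperature. NADPH regeneration solution started a 1 h reaction. Detection reagent stopped it, and luminescence was read after 20 min.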
# [3] = biological target: Cytochrome P450 2C9 (Homo sapiens) (UniProt P11712); assay: Cytochrome P450 family 2 subfamily C member 9 (CYP2C9) small molecule antagonists: luciferase biochemical (cell-free) qHTS assay (AID 1645842); also: nearly all actives have a fitted effect of over 55% in size; also: potency is read from the fitted curve at half-maximal effect; as to activity change, negative = inhibition: series mostly up to about 57 µM
# In short: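 P450-Glo CYP2C9 system: proluciferin substrate with enzyme in mix containing 0.4% BSA, 10 min at room temperature, then NADPH regeneration solution added and incubated 1 h at 37C. Detection reagent stopped reaction; luminescence read after 20 min as RLU.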
# [4] = Primary qHTS for inhibitors of nuclear receptor binding SET domain protein 2 (NSD2) in an isogenic RCH-ACV NSD2 p.E1099K mutant (9B) (AID 1645876; active = well fitted curve in the direction sought with a large enough effect; an effect the other way counts as inactive or inconclusive; also: nearly all actives have a fitted effect of over 70% in size; also: potency is read from the fitted curve at half-maximal effect)
# [5] = Primary qHTS for inhibitors of nuclear receptor binding SET domain protein 2 (NSD2) in an RCH-ACV wild type WT cells (2C) (AID 1645877; active = well fitted curve in the direction sought with a large enough effect; an effect the other way counts as inactive or inconclusive; also: nearly all actives have a fitted effect of over 70% in size; also: potency is read from the fitted curve at half-maximal effect)
# [6] = biological target: Rap guanine nucleotide exchange factor 3 (Homo sapiens) (UniProt O95398); assay: Confirmatory qHTS for antagonist of cAMP-regulated guanine nucleotide exchange factor 3 (EPAC1) (AID 1645880; active = well fitted curve in the direction sought with a large enough effect; an effect the other way counts as inactive or inconclusive; also: nearly all actives have a fitted effect of over 55% in size)
# In short: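 Released BODIPY-GDP fluoresces less than Rap1-bound BODIPY-GDP; the signal is followed at 480/540 nm at 5-min intervals over 30 min, after 5 min at room temperature. Reactions contain 100 nM EPAC1, 250 nM RAP1B-BODIPY-GDP and 50 uM GDP; results are normalized to ATA and DMSO.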
# [7] = biological target: Rap guanine nucleotide exchange factor 3 (Homo sapiens) (UniProt O95398); assay: Confirmatory qHTS for agonist of cAMP-regulated guanine nucleotide exchange factor 3 (EPAC1) (AID 1645881; active = well fitted curve in the direction sought with a large enough effect; an effect the other way counts as inactive or inconclusive; also: potency is read from the fitted curve at half-maximal effect; nearly all actives have a fitted effect of over 75% in size)
# [8] = biological target: Rap guanine nucleotide exchange factor 4 (Homo sapiens) (UniProt Q8WZA2); assay: Confirmatory qHTS for agonist of cAMP-regulated guanine nucleotide exchange factor 4 (EPAC2) (AID 1645884; active = well fitted curve in the direction sought with a large enough effect; an effect the other way counts as inactive or inconclusive;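 also: nucleotide exchange releases bodipy-GDP from Rap1 and this lowers its fluorescence; potency is read from the fitted curve at half-maximal effect; nearly all actives have a fitted effect of over 65% in size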)
# Rap guanine nucleotide exchange factor 4 (Homo sapiens), sequence (Q8WZA2 whole entry, looked up): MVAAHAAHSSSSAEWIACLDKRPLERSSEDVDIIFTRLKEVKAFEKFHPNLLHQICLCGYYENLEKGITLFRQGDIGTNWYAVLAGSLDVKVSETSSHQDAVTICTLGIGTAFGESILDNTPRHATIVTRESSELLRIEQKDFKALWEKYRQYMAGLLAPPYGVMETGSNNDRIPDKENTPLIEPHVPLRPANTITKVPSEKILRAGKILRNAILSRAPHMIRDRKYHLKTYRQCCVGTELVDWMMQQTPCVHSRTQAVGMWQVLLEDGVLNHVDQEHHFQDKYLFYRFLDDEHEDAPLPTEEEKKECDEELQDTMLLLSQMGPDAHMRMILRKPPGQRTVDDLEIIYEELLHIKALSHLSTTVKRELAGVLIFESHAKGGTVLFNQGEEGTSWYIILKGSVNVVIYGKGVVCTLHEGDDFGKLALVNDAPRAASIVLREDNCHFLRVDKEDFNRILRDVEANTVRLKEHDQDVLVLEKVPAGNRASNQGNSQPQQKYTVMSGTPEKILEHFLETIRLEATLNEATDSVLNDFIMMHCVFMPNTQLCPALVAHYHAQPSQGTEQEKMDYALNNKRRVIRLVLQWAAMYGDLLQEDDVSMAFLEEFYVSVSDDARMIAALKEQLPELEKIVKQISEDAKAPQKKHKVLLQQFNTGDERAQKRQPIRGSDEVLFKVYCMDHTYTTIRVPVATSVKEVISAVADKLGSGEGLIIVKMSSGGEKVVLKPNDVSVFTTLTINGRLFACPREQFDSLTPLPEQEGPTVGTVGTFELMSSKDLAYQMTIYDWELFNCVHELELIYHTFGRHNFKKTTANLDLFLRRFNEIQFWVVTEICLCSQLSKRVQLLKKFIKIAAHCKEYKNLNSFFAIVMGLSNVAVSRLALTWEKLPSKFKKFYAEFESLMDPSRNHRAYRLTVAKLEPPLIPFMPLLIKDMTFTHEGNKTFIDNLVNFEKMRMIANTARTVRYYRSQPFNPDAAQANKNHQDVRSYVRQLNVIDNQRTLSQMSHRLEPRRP
# Cytochrome P450 2D6 (Homo sapiens), sequence (P10635 whole entry, looked up): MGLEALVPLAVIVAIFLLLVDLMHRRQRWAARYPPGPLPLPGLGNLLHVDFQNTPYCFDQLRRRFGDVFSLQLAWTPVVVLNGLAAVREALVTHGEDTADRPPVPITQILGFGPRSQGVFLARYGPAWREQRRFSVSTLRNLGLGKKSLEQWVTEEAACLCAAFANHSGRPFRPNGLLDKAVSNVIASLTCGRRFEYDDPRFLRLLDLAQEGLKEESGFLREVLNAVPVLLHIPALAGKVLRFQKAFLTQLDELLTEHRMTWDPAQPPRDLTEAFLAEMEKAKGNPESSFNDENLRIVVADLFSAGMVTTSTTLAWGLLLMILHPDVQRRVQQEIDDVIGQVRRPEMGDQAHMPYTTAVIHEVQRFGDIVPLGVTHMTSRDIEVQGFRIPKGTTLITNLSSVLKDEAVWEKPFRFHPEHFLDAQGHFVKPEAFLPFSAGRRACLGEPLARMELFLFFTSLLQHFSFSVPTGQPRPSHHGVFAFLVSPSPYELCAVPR
# Cytochrome P450 3A4 (Homo sapiens), sequence (P08684 whole entry, looked up): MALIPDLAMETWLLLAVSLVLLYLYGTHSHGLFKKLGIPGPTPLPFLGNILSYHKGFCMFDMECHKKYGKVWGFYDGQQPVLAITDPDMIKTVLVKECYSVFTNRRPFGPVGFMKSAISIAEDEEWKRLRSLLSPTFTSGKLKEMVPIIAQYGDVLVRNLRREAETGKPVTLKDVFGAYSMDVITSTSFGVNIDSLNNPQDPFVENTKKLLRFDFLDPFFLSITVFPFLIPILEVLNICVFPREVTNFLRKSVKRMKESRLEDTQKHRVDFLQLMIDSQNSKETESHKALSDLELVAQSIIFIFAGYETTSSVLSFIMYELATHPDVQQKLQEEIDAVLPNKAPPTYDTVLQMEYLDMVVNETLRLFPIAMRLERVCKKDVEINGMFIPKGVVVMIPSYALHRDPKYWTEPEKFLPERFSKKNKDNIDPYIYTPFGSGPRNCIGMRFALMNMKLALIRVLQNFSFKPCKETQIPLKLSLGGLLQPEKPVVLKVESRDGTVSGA
# Cytochrome P450 2C9 (Homo sapiens), sequence (P11712 whole entry, looked up): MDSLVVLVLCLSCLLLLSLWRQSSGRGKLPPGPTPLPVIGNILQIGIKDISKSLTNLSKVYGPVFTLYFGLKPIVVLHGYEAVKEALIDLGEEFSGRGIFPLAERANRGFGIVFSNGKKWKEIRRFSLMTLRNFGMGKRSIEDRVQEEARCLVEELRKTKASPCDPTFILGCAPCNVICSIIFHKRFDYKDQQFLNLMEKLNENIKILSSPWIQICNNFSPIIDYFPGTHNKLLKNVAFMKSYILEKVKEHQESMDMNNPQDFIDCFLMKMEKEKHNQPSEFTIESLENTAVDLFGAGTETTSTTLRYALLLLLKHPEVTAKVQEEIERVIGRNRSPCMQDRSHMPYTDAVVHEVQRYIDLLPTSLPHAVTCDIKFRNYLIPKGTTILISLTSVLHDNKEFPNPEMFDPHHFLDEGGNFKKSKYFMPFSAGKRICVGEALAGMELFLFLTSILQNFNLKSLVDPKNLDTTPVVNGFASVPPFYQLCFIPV
# Rap guanine nucleotide exchange factor 3 (Homo sapiens), sequence (O95398 whole entry, looked up): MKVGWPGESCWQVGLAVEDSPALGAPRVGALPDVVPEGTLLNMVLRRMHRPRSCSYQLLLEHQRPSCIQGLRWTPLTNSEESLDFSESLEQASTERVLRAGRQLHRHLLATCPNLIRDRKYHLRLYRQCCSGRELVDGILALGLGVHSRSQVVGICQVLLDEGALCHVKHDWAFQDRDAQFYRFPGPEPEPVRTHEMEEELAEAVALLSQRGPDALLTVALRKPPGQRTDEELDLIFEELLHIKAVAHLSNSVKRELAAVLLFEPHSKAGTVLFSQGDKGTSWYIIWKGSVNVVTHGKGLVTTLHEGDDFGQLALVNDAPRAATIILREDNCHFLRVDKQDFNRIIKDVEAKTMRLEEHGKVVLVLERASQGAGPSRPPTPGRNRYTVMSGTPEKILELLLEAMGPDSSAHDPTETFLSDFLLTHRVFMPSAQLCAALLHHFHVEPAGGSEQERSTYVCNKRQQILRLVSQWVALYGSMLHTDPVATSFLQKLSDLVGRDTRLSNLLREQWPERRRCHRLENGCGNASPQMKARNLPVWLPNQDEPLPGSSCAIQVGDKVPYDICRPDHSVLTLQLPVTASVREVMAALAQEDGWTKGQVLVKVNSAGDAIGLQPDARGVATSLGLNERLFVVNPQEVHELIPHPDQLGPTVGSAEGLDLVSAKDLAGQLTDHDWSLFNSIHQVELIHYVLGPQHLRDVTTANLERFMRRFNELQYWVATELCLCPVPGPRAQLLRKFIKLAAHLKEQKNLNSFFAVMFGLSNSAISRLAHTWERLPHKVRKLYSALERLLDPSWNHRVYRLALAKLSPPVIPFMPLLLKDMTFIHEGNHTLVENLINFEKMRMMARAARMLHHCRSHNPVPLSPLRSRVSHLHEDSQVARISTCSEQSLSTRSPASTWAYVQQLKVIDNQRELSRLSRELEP
compound,measurement,setting,value
NC(=O)NC1N=C([O][Al])NC1=O (stereo unspecified),Potency,[1],13.8 µM (active)
same,Potency,[2],5.49 µM (active)
same,Potency,[3],inactive
same,Potency,[4],inactive
same,Potency,[5],inactive
O=C(O)[C@@H](O)[C@H](O)[C@H](O)[C@@H](O)C(=O)O,Potency,[1],inactive
same,Potency,[2],inactive
same,Potency,[3],inactive
same,Potency,[4],inactive
same,Potency,[5],inactive
CCCN(CCC)C(=O)C(CCC(=O)OCCCN1CCN(CCOC(=O)Cc2c(C)n(C(=O)c3ccc(Cl)cc3)c3ccc(OC)cc23)CC1)NC(=O)c1ccccc1 (stereo unspecified),Potency,[1],7.76 µM (active)
same,Potency,[3],3.47 µM (active)
CC[C@@H]([C@H](C)O)n1ncn(-c2ccc(N3CCN(c4ccc(OC[C@@H]5CO[C@@](Cn6cncn6)(c6ccc(F)cc6F)C5)cc4)CC3)cc2)c1=O,Potency,[1],inactive
Nc1ccc2cc3ccc(N)cc3nc2c1,Potency,[1],inactive
same,Potency,[2],4.36 µM (active)
same,Potency,[3],inactive
same,Potency,[4],2.37 µM (active)
same,Potency,[5],1.68 µM (active)
same,Potency,[6],inactive
same,Potency,[7],17.7 µM (active)
same,Potency,[8],22.3 µM (active)
Nc1ncnc2nc[nH]c12,Potency,[1],inactive
same,Potency,[2],inactive
same,Potency,[3],inactive
same,Potency,[4],inactive
same,Potency,[5],inactive
CC(=O)OCC(=O)Nc1cc(C#N)cc(NC(=O)COC(C)=O)c1Cl,Potency,[1],inactive
same,Potency,[2],inactive
same,Potency,[3],inactive
same,Potency,[4],inactive
same,Potency,[5],inactive
CO[C@@]1(NC(=O)CSC[C@@H](N)C(=O)O)C(=O)N2C(C(=O)O)=C(CSc3nnnn3C)CS[C@@H]21,Potency,[1],inactive
same,Potency,[2],inactive
same,Potency,[3],inactive
same,Potency,[4],inactive
same,Potency,[5],inactive
C=CCNc1nc(NCC=C)nc(N2CCN(C(c3ccc(F)cc3)c3ccc(F)cc3)CC2)n1,Potency,[1],inactive
same,Potency,[3],inactive
CCOC(=O)c1ccc(OCCN2C[C@H](O)[C@@H](O)[C@H](O)[C@H]2CO)cc1,Potency,[1],inactive
same,Potency,[2],inactive
same,Potency,[3],inactive
same,Potency,[4],inactive
same,Potency,[5],inactive
C/C(=C(/OCCOc1ccc(Cl)cc1)c1ccc(Cl)cc1Cl)n1ccnc1,Potency,[1],0.871 µM (active)
same,Potency,[3],0.55 µM (active)
CCCC(=O)O[C@]1(C(=O)COC(=O)CC)CC[C@H]2[C@@H]3CCC4=CC(=O)CC[C@]4(C)[C@H]3[C@@H](O)C[C@@]21C,Potency,[1],inactive
same,Potency,[2],inactive
same,Potency,[3],inactive
same,Potency,[4],inactive
NCCCC(N)CC(=O)NCC1NC(=O)C(CO)NC(=O)C(N)CNC(=O)C(C2CCN=C(N)N2)NC(=O)C(=CNC(N)=O)NC1=O (stereo not drawn) (H-[Dap]S[Dap](ξβ3hOrn)[ΔAla(3-NHCONH2)][X10]; lactam 1-C; configuration not given here),"activity change, negative = inhibition",[1],0.741% [at 0.91 µM]
same,"activity change, negative = inhibition",[2],-11.7% [at 0.91 µM]
same,"activity change, negative = inhibition",[3],7.44% [at 0.91 µM]
same,outcome,[4],inactive [at 0.588 µM]
O=C(CCCCCCCCC#CI)Oc1ccccc1,Potency,[1],5.42 µM (active)
same,Potency,[3],16.2 µM (active)
CC(=O)N(CC(=O)N(C)C)c1ccccc1,Potency,[1],inactive
same,Potency,[2],inactive
same,Potency,[3],inactive
same,Potency,[4],inactive
same,Potency,[5],inactive
OC(CCCN1CCCCC1)(c1ccccc1)c1ccccc1,Potency,[1],0.138 µM (active)
O=C(O)C1CCC1,Potency,[1],inactive
same,Potency,[2],inactive
same,Potency,[3],inactive
same,Potency,[4],inactive
same,Potency,[5],inactive
CC(=O)N(CC(O)CO)c1c(I)c(C(=O)NCCO)c(I)c(C(=O)NCC(O)CO)c1I (stereo unspecified),Potency,[1],inactive
same,Potency,[2],inactive
same,Potency,[3],inactive
same,Potency,[4],inactive
same,Potency,[5],inactive
CC(C)C(=O)Nc1cccc(C2CN3CCSC3=N2)c1 (stereo unspecified),Potency,[1],inactive
CC(C)(C)c1cc(C=O)cc(C(C)(C)C)c1O,Potency,[1],inactive
C[C@H](N)C(=O)N[C@@H](C)C(=O)NC1[C@H]2CN(c3nc4c(cc3F)c(=O)c(C(=O)O)cn4-c3ccc(F)cc3F)C[C@@H]12 (stereo partly specified),Potency,[1],inactive
same,Potency,[2],inactive
same,Potency,[3],inactive
same,Potency,[4],7.5 µM (active)
same,Potency,[5],6.68 µM (active)
CC(C)C[C@@H]1[C@H](c2ccccc2)OC(=O)N1CCCN1CCCCCC1,Potency,[1],0.776 µM (active)
same,Potency,[3],inactive
CCc1cc(S(=O)(=O)O)c2cc(C(C)C)cccc1-2,Potency,[1],inactive
same,Potency,[3],inactive
CC(C)C[C@H](NC(=O)CNC(=O)[C@H](Cc1ccc(O)cc1)NC(=O)[C@H](CO)NC(=O)[C@H](Cc1c[nH]c2ccccc12)NC(=O)[C@H](Cc1cnc[nH]1)NC(=O)[C@@H]1CCC(=O)N1)C(=O)N[C@@H](CCCN=C(N)N)C(=O)N1CCC[C@H]1C(=O)NCC(N)=O (stereo in doubt),Potency,[1],inactive
same,Potency,[3],inactive
CCCCCC1Nc2cc(C(F)(F)F)c(S(N)(=O)=O)cc2S(=O)(=O)N1 (stereo unspecified),Potency,[1],3.89 µM (active)
same,Potency,[2],inactive
same,Potency,[3],1.95 µM (active)
same,Potency,[4],inactive
same,Potency,[5],inactive
Oc1cccc2[nH]ccc12,Potency,[1],15.5 µM (active)
COc1ccc2c(c1)c(CC(=O)OC/C=C(\C)CC/C=C(\C)CCC=C(C)C)c(C)n2C(=O)c1ccc(Cl)cc1,Potency,[1],12.3 µM (active)
